Values joined by “and” are separate entries in the source; they are usually repeats but may differ in a detail not shown here. Identical values can stand only once.
Legend:
Experiment in all cases: growth inhibition (% activity, log2 RLU normalised to DMSO / staurosporine); higher = more growth inhibition
Details in all cases: 33 µM
DIPGX29 = system: DIPGX29 (H3.3 K27M diffuse intrinsic pontine glioma line)
In short: (§1)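 The growth-inhibition value comes from CellTiter-Glo luminescence, log2-transformed, normalised per plate to % activity between solvent and positive control wells, and taken as the median over replicates. Treatment of pHGG cell lines and H9-derived neural stem cells with approved drugs was at a single final concentration of about 33 μM, in triplicate, for 7 days at 37 °C, 5% CO2.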

DIPGX37 = system: DIPGX37 (H3.3 K27M diffuse intrinsic pontine glioma line)
In short: as §1

DIPGX7 = system: DIPGX7 (H3.3 K27M diffuse intrinsic pontine glioma line)
In short: as §1

DIPGX9 = system: DIPGX9 (diffuse intrinsic pontine glioma line)
In short: as §1

HGGX39 = system: HGGX39 (paediatric high-grade glioma line)
In short: as §1

HGGX6 = system: HGGX6 (H3.3 G34R paediatric high-grade glioma line)
In short: as §1

HNSC = system: HNSC
In short: as §1

SUDIPGIV = system: SUDIPGIV (diffuse intrinsic pontine glioma line)
In short: as §1

SUDIPGVI = system: SUDIPGVI (diffuse intrinsic pontine glioma line)
In short: as §1

SUDIPGXIII = system: SUDIPGXIII (diffuse intrinsic pontine glioma line)
In short: as §1

Structure (SMILES)	growth inhibition (DIPGX29)	growth inhibition (DIPGX37)	growth inhibition (DIPGX7)	growth inhibition (DIPGX9)	growth inhibition (HGGX39)	growth inhibition (HGGX6)	growth inhibition (HNSC)	growth inhibition (SUDIPGIV)	growth inhibition (SUDIPGVI)	growth inhibition (SUDIPGXIII)
CCn1cc(C(=O)O)c(=O)c2cc(F)c(N3CCNC(C)C3)c(F)c21 (stereo not given)	-4.04%	-2.84%	-0.94%	-2.66%	-4.99%	-5.88%	9.04%	-2.28%	-4.26%	1.13%
NC(=O)c1ncn([C@@H]2O[C@H](CO)[C@@H](O)[C@H]2O)n1	-0.559%	0.551%	0.987%	0.303%	1.53%	0.756%	-0.0938%	-0.992%	2.19%	0.78%
CCOC(=O)[C@H](CCc1ccccc1)N[C@@H](C)C(=O)N1Cc2cc(OC)c(OC)cc2C[C@H]1C(=O)O	-2.18%	-2.28%	-0.52%	-1.23%	-1.86%	-4.51%	12.2%	-0.334%	-11%	1.38%
C=Cc1c(C)c2cc3nc(cc4[nH]c(cc5nc(cc1[nH]2)C(C)=C5CCC(=O)O)c(CCC(=O)OC)c4C)C1(C)C3=CC=C(C(=O)OC)C1C(=O)OC (stereo not given)	0.0791%	-1.21%	0.254%	-0.022%	1.95%	0.712%	2.35%	-0.469%	-1.11%	-2.15%
Nc1nc(N)nc(-c2cc(Cl)ccc2Cl)n1	-2.22%	-3.47%	-1.19%	-0.993%	-0.32%	0.13%	-4.65%	-1.63%	-0.709%	-0.715%
CC(=O)SCC(Cc1ccccc1)C(=O)NCC(=O)OCc1ccccc1 (stereo not given)	1.1%	2.25%	1.03%	1.31%	1.49%	1.32%	-1.4%	-1.43%	-1.57%	-0.948%
CN1CC2c3ccccc3Oc3ccc(Cl)cc3C2C1 (stereo not given)	1.89%	-5.66%	0.982%	0.366%	5.72%	0.239%	2.74%	2.1%	-0.852%	0.618%
CCOC(=O)C1=C(C)NC(C)=C(C(=O)OCC)C1c1ccccc1/C=C/C(=O)OC(C)(C)C	5.9%	-3.39%	7.49%	4.68%	24.1%	2.24%	46.6%	12.7%	1.91%	7.34%
CN[C@H]1CC[C@@H](c2ccc(Cl)c(Cl)c2)c2ccccc21	13.3%	6.8%	6.25%	4.32%	7.5%	7.73%	55%	3.54%	6.72%	1.68%
CS(=O)(=O)c1ccc(C2=C(c3ccccc3)C(=O)OC2)cc1	-1.33%	-0.751%	-1.9%	-1.51%	-1.94%	-2.78%	-3.76%	-4.83%	-0.628%	0.203%
O=S(=O)(O)c1cc(O)ccc1O	-4.18%	-4.39%	-0.642%	-3.41%	-5.27%	-3.97%	13.9%	-3.95%	-12.4%	1.53%
CN(C)CCC(c1ccc(Br)cc1)c1ccccn1 (stereo not given)	-0.2%	1.72%	0.687%	0.118%	1.57%	-1.76%	4.12%	-0.116%	-0.379%	1.63%
Cc1cccc(Nc2ccncc2S(=O)(=O)NC(=O)NC(C)C)c1	-1.52%	1.45%	-0.371%	-0.205%	1.47%	-0.821%	-0.596%	-1.46%	1.11%	1.52%
CCN1CCN(c2cc(-c3ccc(F)cc3)c3c(n2)CCCCCC3)CC1	9.89%	1.2%	21.9%	4.47%	10.1%	0.894%	5%	4.82%	4.25%	2.42%
O=C(Nc1ccccc1)c1ccccc1O	-0.176%	2.96%	0.467%	-0.488%	3.96%	0.186%	1.7%	5.1%	-0.592%	1.74%
N#CC[C@H](C1CCCC1)n1cc(-c2ncnc3[nH]ccc23)cn1	-0.711%	-0.293%	0.591%	-1.04%	1.2%	-0.228%	-3.15%	-1.09%	1.18%	-0.858%
CN(C)c1cc(NC(=O)CNC(C)(C)C)c(O)c2c1CC1CC3C(N(C)C)C(=O)C(C(N)=O)=C(O)C3(O)C(=O)C1=C2O (stereo not given)	-2.13%	-0.102%	-0.656%	-1.41%	-1.33%	-2.33%	-2.93%	-2.9%	-1.89%	0.694%
CN(C)CCN(Cc1ccccc1)c1ccccn1	1.64%	2.34%	0.0331%	3.36%	5.32%	0.326%	-1.72%	-0.134%	1.29%	2.37%
COc1ccc(CN(CCN(C)C)c2ccccn2)cc1	-4.36%	-0.213%	-2.04%	-0.968%	2.69%	-3.48%	-2.01%	-2.03%	-1.61%	0.98%
N[C@@H](Cc1cc(I)c(Oc2ccc(O)c(I)c2)c(I)c1)C(=O)O	3.32%	3.94%	1.41%	2.64%	5.93%	-3.21%	13.2%	14.9%	10.1%	0.729%

Structure (SMILES)	growth inhibition (DIPGX29)	growth inhibition (DIPGX37)	growth inhibition (DIPGX7)	growth inhibition (DIPGX9)	growth inhibition (HGGX39)	growth inhibition (HGGX6)	growth inhibition (HNSC)	growth inhibition (SUDIPGIV)	growth inhibition (SUDIPGVI)	growth inhibition (SUDIPGXIII)
Cc1ccc(-n2[nH]c(C)c(N=Nc3cccc(-c4cccc(C(=O)O)c4)c3O)c2=O)cc1C	-2.95%	-1.98%	0.213%	-1.59%	-1.34%	-2.27%	13.7%	-2.64%	-2.5%	1.95%
O=C1CCc2cc(OCCCCc3nnnn3C3CCCCC3)ccc2N1	3.36%	2.01%	4.29%	2.35%	7.05%	2.3%	4.38%	3.38%	3.43%	1.12%
NCCS(=O)(=O)O	0.304%	1.36%	0.217%	0.788%	0.579%	1.43%	-2.23%	-0.945%	0.882%	-0.421%
CC(=O)Oc1ccc(C(c2ccc(OC(C)=O)cc2)c2ccccn2)cc1	2.78%	3.71%	5.33%	8.29%	20.8%	3.52%	4.99%	18.7%	3.8%	5.98%
CC1(C)[C@H](C(=O)O)N2C(=O)C[C@H]2S1(=O)=O	2.32% and -0.376%	-0.186% and 1.2%	3.29% and 0.579%	2.15% and 2.67%	4.9% and 2.16%	1.21% and -0.215%	11.1% and 0.73%	1.62% and -0.448%	2.58% and 1.67%	0.364% and -0.373%
CCCCNc1cc(C(=O)O)cc(S(N)(=O)=O)c1Oc1ccccc1	-3.49%	-2.83%	-0.851%	-2.74%	-2.98%	-3.62%	-3.52%	-5.34%	-8.55%	-2.43%
Nc1nc(N)c2nc(-c3ccccc3)c(N)nc2n1	5.33%	1.67%	1.42%	1.23%	3.58%	1.3%	3.87%	3.03%	5.65%	0.714%
Clc1ccccc1CN1CCc2sccc2C1	1.5%	3.08%	2.39%	2.4%	4.15%	0.755%	1.29%	0.722%	3.23%	1.33%
CO[C@H]1C(=O)[C@]2(C)[C@@H](OC)C[C@H]3OC[C@@]3(OC(C)=O)[C@H]2[C@H](OC(=O)c2ccccc2)[C@]2(O)C[C@H](OC(=O)[C@H](O)[C@@H](NC(=O)OC(C)(C)C)c3ccccc3)C(C)=C1C2(C)C	6.45%	5.31%	8.93%	18.4%	26.1%	12.9%	70.7%	22.5%	3.28%	2.32%
O=S(=O)(O)NC1CCCCC1	0.811%	0.93%	1.03%	0.594%	2.81%	1.56%	0.385%	0.0436%	0.0298%	-1.99%
CN1CCN(c2cc3c(cc2F)c(=O)c(C(=O)O)cn3-c2ccc(F)cc2)CC1	0.274%	1.39%	0.237%	1.68%	1.58%	-0.335%	4.83%	0.444%	1.63%	0.0917%
OCCN1C[C@H](O)[C@@H](O)[C@H](O)[C@H]1CO	2.17%	1.74%	3.33%	2.76%	4.58%	1.44%	6.31%	2.25%	4.59%	1.39%
COC(=O)C1=C(C#N)NC(C)=C(C(=O)OC(C)C)C1c1cccc([N+](=O)[O-])c1 (stereo not given)	-1.9%	-0.628%	-0.445%	-1.03%	-1.34%	-3.12%	5%	-1.37%	-1.47%	1.7%
O=C(O)c1cc(/N=N/c2ccc(O)c(C(=O)O)c2)ccc1O	-0.786%	0.929%	0.432%	0.755%	1.33%	0.125%	11.3%	-0.724%	-2.65%	0.343%
CN(C)CCC(c1ccccc1)c1ccccn1 (stereo not given)	1.43%	4.57%	2.52%	0.794%	3.82%	3.28%	1.8%	1.78%	2.2%	0.511%
Nc1nc(F)nc2c1ncn2[C@@H]1O[C@H](COP(=O)(O)O)[C@@H](O)[C@@H]1O	16.9%	1.7%	11.8%	31.4%	8.94%	-0.81%	23.2%	9.24%	-2.06%	1.2%
COc1ccc(-n2nc(C(N)=O)c3c2C(=O)N(c2ccc(N4CCCCC4=O)cc2)CC3)cc1	-1.17%	-0.875%	0.291%	0.547%	1.79%	1.04%	-3.66%	-1.21%	1.14%	0.63%
CN(C)C(=O)C(CCN1CCC(O)(c2ccc(Cl)cc2)CC1)(c1ccccc1)c1ccccc1	11.2%	3.96%	9.47%	0.4%	13.9%	9.1%	81.6%	7.8%	3.43%	9.15%
CC(C)(S)[C@@H](N)C(=O)O	0.657%	-0.325%	5.5%	-0.781%	0.519%	-2.1%	45.1%	-0.3%	0.273%	-1.43%
NC(CO)C(=O)NNCc1ccc(O)c(O)c1O (stereo not given)	-0.675%	0.574%	-0.561%	-0.46%	-0.00682%	2.73%	-2.22%	-0.604%	0.203%	-7.46%

Reference: the supplement of paper PMC8253809
